Out of some 310,000 compounds screened, about 14,000 (4.5%) showed an effect of 50% or more. The effect is printed as a negative number. Only a selection was taken, and strong results are over-represented in it overall.
target: human ether-à-go-go-related gene (hERG) potassium channel (human, UniProt Q12809); experiment: primary screen, population patch clamp on CHO cells stably expressing hERG; higher = less effect of the substance
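Further: peak tail current of the secondary pulse compared with the same well before compound.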

Chain of human ether-à-go-go-related gene (hERG) potassium channel (Q12809 whole entry, looked up): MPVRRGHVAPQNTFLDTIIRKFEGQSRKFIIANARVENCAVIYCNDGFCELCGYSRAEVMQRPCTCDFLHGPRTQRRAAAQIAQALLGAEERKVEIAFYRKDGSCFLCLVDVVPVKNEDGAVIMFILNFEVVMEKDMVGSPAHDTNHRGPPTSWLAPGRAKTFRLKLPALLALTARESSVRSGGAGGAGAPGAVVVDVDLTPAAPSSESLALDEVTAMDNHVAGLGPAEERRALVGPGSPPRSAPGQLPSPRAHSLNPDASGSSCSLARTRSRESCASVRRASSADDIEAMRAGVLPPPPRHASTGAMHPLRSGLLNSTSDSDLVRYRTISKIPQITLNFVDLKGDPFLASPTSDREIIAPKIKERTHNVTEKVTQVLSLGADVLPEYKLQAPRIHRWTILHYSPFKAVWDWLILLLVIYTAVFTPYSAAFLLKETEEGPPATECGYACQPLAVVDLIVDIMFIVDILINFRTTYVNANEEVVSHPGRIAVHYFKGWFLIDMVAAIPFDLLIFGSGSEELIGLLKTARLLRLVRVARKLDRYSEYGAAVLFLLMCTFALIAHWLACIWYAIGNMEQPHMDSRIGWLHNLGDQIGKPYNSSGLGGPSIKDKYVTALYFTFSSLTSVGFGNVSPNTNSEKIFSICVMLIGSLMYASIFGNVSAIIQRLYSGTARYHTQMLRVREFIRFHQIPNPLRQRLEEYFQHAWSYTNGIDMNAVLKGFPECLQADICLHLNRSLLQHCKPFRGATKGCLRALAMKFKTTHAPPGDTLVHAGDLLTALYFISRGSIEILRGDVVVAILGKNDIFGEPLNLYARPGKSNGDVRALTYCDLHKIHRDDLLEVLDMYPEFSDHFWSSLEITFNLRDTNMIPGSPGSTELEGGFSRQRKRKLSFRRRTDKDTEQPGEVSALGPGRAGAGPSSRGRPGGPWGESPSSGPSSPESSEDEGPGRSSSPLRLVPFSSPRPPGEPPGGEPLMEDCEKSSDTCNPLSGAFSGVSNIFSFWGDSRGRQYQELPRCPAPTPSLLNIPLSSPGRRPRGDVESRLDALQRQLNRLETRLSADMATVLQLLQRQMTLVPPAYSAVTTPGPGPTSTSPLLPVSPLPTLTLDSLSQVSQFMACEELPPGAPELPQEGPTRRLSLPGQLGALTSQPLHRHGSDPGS

Structure (SMILES)	hERG current change (%, negative = inhibition) at 10uM [%]
O=C(Nc1ccccc1N1CCN(C(=O)c2ccccc2)CC1)c1ccc(Br)o1	-63.5
CCN1C(=O)[C@H]2[C@@H](c3ccc(C)cc3)N3C(=O)N(c4ccc(C(F)(F)F)cc4)C(=O)[C@@]3(CC(C)C)[C@H]2C1=O	14.6
Cc1ccc(OP(=O)(NC(C)c2ccccc2)Oc2ccc(C)cc2)cc1 (stereo not shown)	17.6
C/C(=N/NC(=O)CNC(=O)c1ccccc1)c1ccc(C)cc1	-41.5
CCC(C)(C)NC(=O)C(c1ccc(OC)cc1)N(CCOC)C(=O)CCC(=O)Nc1nccs1 (stereo not shown)	0.428
CC1Cc2ccccc2N1CC(=O)Nc1ccc(S(N)(=O)=O)cc1 (stereo not shown)	-6.21
CCOc1ccc(N2CC(C(=O)N3CCCCC3)CC2=O)cc1 (stereo not shown)	18.6
CC[n+]1c(/C=C/N(C)c2ccccc2)oc2ccccc21.O=S(=O)([O-])CCO	0.826
CC1CCN(CCNC(=O)c2ccc3c(=O)n(Cc4ccc(Cl)cc4)c(=S)[nH]c3c2)CC1	-15.8
Cc1ccc(Cn2c(=N)c(C#N)cc3c(=O)n4cccc(C)c4nc32)cc1	-13
C=C(C)C1Cc2nc(N)nc(C)c2C1 (stereo not shown)	10.8
Cc1ccc(C(=O)C(C)OC(=O)Cn2cnc3c2c(=O)n(C)c(=O)n3C)cc1 (stereo not shown)	-0.153
O=C(N/C(=C/C=C\c1ccccc1)C(=O)N1CCOCC1)c1ccc(Br)cc1	-64.1
CCOc1nc(C)ccc1-c1noc(-c2ccccc2OC)n1	12.7
O=C(Nc1ccc(OC(F)F)cc1)c1cc(S(=O)(=O)N2CCOCC2)ccc1F	-31.3
CN1/C(=C\C=C(/C#N)C(=O)Nc2ccc(Cl)cc2)C(C)(C)c2ccccc21	13
COc1ccc(NC(=O)Cn2nnc(C(=O)Nc3ccc(F)c(Cl)c3)c2N)cc1	25.9
Cc1cccc(-c2nc(CSCC(=O)NCCCN3CCOCC3)c(C)o2)c1	-11.3
CCN(CC(=O)NC(C)C)C(=O)c1ccc(S(=O)(=O)N(C)c2ccccc2OC)cc1	-2.53
CC(=O)N1CCN(CC(=O)Nc2c(Cl)cc(Cl)cc2Cl)CC1	-54.2

Structure (SMILES)	hERG current change (%, negative = inhibition) at 10uM [%]
CCN1CCN(CC(=O)Nc2cc(F)ccc2C)CC1	-46.2
CC(C)(C)NS(=O)(=O)c1cc(C(=O)O)ccc1Cl	4.6
O=C(COc1ccc2ccccc2c1)N1CCN(C(=O)c2cccs2)CC1	-50
COc1ccc(Cl)cc1C(=O)Nc1ccccc1N1CCN(C)CC1	-79.3
Cc1noc(C)c1COC(=O)[C@@H](NC(=O)c1ccccc1)C(C)C	11.5
Cc1ccc(S(=O)(=O)N2CCOCC2)cc1C(=O)N(Cc1nnc(-c2ccccc2Cl)o1)C1CC1	-33.9
O=C(Nc1nnc(-c2ccc(Br)cc2)o1)C1=COCCO1	3.07
Cc1cc(-c2nn3c(C)nnc3s2)ccc1NC(=O)C(C)(C)C	10.7
N#Cc1ccc(Sc2ccccn2)c([N+](=O)[O-])c1	-61.5
CC(C)Cc1nnc(NC(=O)CCC(=O)NC2CC2)s1	21.9
Cc1ccccc1NC(=O)CCc1nnc2ccc(N3CCC4(CC3)OCCO4)nn12	8.74
CN1C(=O)CN=C(c2ccc(Cl)cc2)c2cc(Cl)ccc21	-33.8
COc1cccc(-c2nc(CS(=O)(=O)CC(=O)NCCCN3CCOCC3)c(C)o2)c1	7.17
Cc1ccc(C(=O)NC(C(=O)NC2CCCC2)c2ccccc2)cc1 (stereo not shown)	15
O=C(CCCN1C(=O)C2CCCCN2C1=O)N1CCN(c2ccc([N+](=O)[O-])cc2)CC1 (stereo not shown)	-74.7
O=C(NC1CC2CCCC(C1)N2CC(=O)N1CCCc2ccccc21)C1CCCCC1 (stereo not shown)	-70.6
O=C(Nc1ccc(Cl)cc1Cl)C1CCC(=O)N1Cc1ccccc1Cl (stereo not shown)	-2.67
Cc1cccc(Nc2nc(N)nc(CCl)n2)c1	-0.698
Cc1cc(F)ccc1S(=O)(=O)Nc1ccc(C(=O)N2CCCCCC2)cc1	-27.6
COc1ccc(NC(=O)c2cccc3cccnc23)cc1S(N)(=O)=O	29.2

— publication PMC4336329 (PLoS ONE, 2015)
